# Laboratory results reported in PubChem BioAssay (EPA / NIEHS).
# Where “and” joins values, the source holds several entries; their conditions need not be identical. Equal values may be shown once. More than one record can exist for a structure, and the calls need not agree. Calls of active or inactive are those of the source. Rule for the calls: active = hit-call score of the fitted dose curve at least 0.9, where 1 is the maximum; inactive = score below 0.9.
# Columns and labels:
# [1] = read-out: Monocyte Chemoattractant Protein-1 (MCP1), CCL2 (gene 6347); assay: BSK_LPS_MCP1: BioMAP Diversity Plus: LPS Assay for Monocyte Chemoattractant Protein-1 (MCP1) Biomarker Activity (AID 2283081); details: primary human HUVEC with PBMC; actives raise or lower the signal;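 for AC50: secreted MCP-1 protein quantified by ELISA in culture supernatant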
# In short: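 Human endothelial–PBMC co-cultures were dosed with chemical, then LPS-driven MCP-1 levels were quantified by ELISA at 24 h. Activity in either direction was fitted versus DMSO negative control.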
# [2] = BSK_LPS_PGE2: BioMAP Diversity Plus: LPS Assay for Prostaglandin E2 (PGE2) Biomarker Activity (AID 2283082); details: primary human HUVEC with PBMC; actives raise or lower the signal;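 for AC50: secreted prostaglandin E2 measured by ELISA in LPS-stimulated co-culture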
# In short: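 PGE2 release measured by ELISA in an LPS-activated co-culture of human umbilical vein endothelial cells and peripheral blood mononuclear cells, read at 24 h post-dosing. DMSO served as baseline for bidirectional curve fitting.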
# [3] = read-out: Macrophage colony-stimulating factor (MCSF), CSF1 (gene 1435); assay: BSK_LPS_MCSF: BioMAP Diversity Plus: LPS Assay for Macrophage colony-stimulating factor (MCSF) Biomarker Activity (AID 2283083); details: primary human HUVEC with PBMC; actives raise or lower the signal
# In short: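 ELISA readout of M-CSF after 24 h compound exposure in a human endothelial/PBMC co-culture. Activity, in either direction, is fitted relative to DMSO vehicle.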
# [4] = read-out: Tissue Factor, F3 (gene 2152); assay: BSK_LPS_TissueFactor: BioMAP Diversity Plus: LPS Assay for Tissue Factor Biomarker Activity (AID 2283084); details: primary human HUVEC with PBMC; actives raise or lower the signal
# In short: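 ELISA signal for cell-surface Tissue Factor (CD142) was read 24 h after compound dosing of an LPS-stimulated human endothelial–PBMC primary co-culture. Gain or loss of signal was scored relative to DMSO.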
# [5] = read-out: Tumor necrosis factor (Homo sapiens) (UniProt P01375); assay: BSK_LPS_TNFa: BioMAP Diversity Plus: LPS Assay for Tumour Necrosis Factor alpha (TNFa) Biomarker Activity (AID 2283085); details: primary human HUVEC with PBMC; actives raise or lower the signal
# In short: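 TNFa was quantified by ELISA in LPS-activated co-cultures of human endothelial cells and PBMC, 24 h post-dosing. Both increases and decreases versus DMSO were fitted.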
# [6] = read-out: Vascular cell adhesion molecule 1 (VCAM1), VCAM1 (gene 7412); assay: BSK_LPS_VCAM1: BioMAP Diversity Plus: LPS Assay for Vascular cell adhesion molecule 1 (VCAM1) Biomarker Activity (AID 2283086); details: primary human HUVEC with PBMC; actives raise or lower the signal
# In short: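 VCAM-1 quantified by ELISA in an LPS-activated co-culture of human endothelial cells and peripheral blood mononuclear cells, read 24 h post-treatment. Fitted in both directions versus DMSO; parallel SRB staining flags overt cytotoxicity.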
# CD38, CD38 (gene 952) = assay: BSK_SAg_CD38: BioMAP Diversity Plus: SAg Assay for CD38 Biomarker Activity (AID 2283087); details: primary human HUVEC with PBMC; actives raise or lower the signal
# In short: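 CD38 quantified by ELISA (fluorescence) in a superantigen-activated endothelial cell–PBMC co-culture at 24 h post-dose. Activity fitted in both directions relative to DMSO; parallel SRB and Alamar Blue cytotoxicity read-outs.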
# CD40, CD40 (gene 958) = assay: BSK_SAg_CD40: BioMAP Diversity Plus: SAg Assay for CD40 Biomarker Activity (AID 2283088); details: primary human HUVEC with PBMC; actives raise or lower the signal
# In short: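 Compounds were dosed onto a human primary endothelial–PBMC co-culture, and after 24 h CD40 was quantified by ELISA using a fluorescence signal. Activity in either direction was fitted relative to DMSO.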
# [7] = read-out: E-selectin (Homo sapiens) (UniProt P16581); assay: BSK_SAg_Eselectin: BioMAP Diversity Plus: SAg Assay for Eselectin Biomarker Activity (AID 2283091); details: primary human HUVEC with PBMC; actives raise or lower the signal
# In short: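 Co-culture: HUVEC + PBMC. Dose compound; 24 h. ELISA for E-selectin. Bidirectional fit vs DMSO.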
# [8] = read-out: Monokine induced gamma interferon (MIG), CXCL9 (gene 4283); assay: BSK_SAg_MIG: BioMAP Diversity Plus: SAg Assay for Monokine induced gamma interferon (MIG) Biomarker Activity (AID 2283092); details: primary human HUVEC with PBMC; actives raise or lower the signal
# In short: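 HUVEC plus human PBMC co-culture, chemicals dosed and MIG (CXCL9) quantified by ELISA at 24 h. Bidirectional curve fitting against DMSO as negative control and baseline, so both gain and loss of signal count as activity.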
# [9] = BSK_SAg_PBMCCytotoxicity: PBMC Cytotoxicity Assessment in the BioMAP Diversity Plus: SAg Assay (AID 2283093); details: primary human HUVEC with PBMC;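 note: fitted both ways against DMSO so a hit may be loss or gain of signal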
# In short: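 PBMC viability by Alamar Blue reduction, fluorescence read at 546/580 nm after 6 h dye exposure. Cells were dosed 1 h before SEB plus TSST-1 activation (20 ng/mL final each), then held 90 h; endothelial/PBMC human co-culture.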
# [10] = read-out: Interleukin-8 (IL8), CXCL8 (gene 3576); assay: BSK_SAg_IL8: BioMAP Diversity Plus: SAg Assay for Interleukin-8 (IL8) Biomarker Activity (AID 2283094); details: primary human HUVEC with PBMC; actives raise or lower the signal
# In short: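 ELISA readout of IL-8 from a superantigen-activated endothelial/PBMC primary human co-culture, taken 24 h post-dosing and fitted in both directions against DMSO; parallel SRB total-protein staining flags overt cytotoxicity.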
# [11] = BSK_SAg_Proliferation: Cell Proliferation Assessment in the BioMAP Diversity Plus: SAg Assay (AID 2283095); details: primary human HUVEC with PBMC;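 note: relative cell number as total protein by SRB absorbance in sub-confluent culture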
# In short: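 Relative cell number in the endothelial cell/PBMC co-culture was quantified at 96 h by SRB staining (0.1% SRB, 10% TCA fixation, read at 560 nm). Curves were fitted in both directions relative to DMSO baseline.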
# [12] = BSK_SAg_SRB: Viability Assessment in the BioMAP Diversity Plus: SAg Assay (AID 2283096); details: primary human HUVEC with PBMC;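 note: cells read one day after compound addition; hits may be either gain or loss of signal compared with DMSO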
# In short: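 Compounds were added to a human vascular co-culture of umbilical vein endothelium and PBMC. After 24 h, parallel cultures were fixed with 10% TCA, stained with 0.1% sulforhodamine B and read at 560 nm. Gain or loss of signal was fitted relative to DMSO.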
# [13] = read-out: Monocyte Chemoattractant Protein-1 (MCP1), CCL2 (gene 6347); assay: BSK_SAg_MCP1: BioMAP Diversity Plus: SAg Assay for Monocyte Chemoattractant Protein-1 (MCP1) Biomarker Activity (AID 2283090); details: primary human HUVEC with PBMC; actives raise or lower the signal
# In short: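 Values derive from bidirectional fitting of ELISA-measured MCP1 against DMSO controls. Readings were taken 24 h after dosing human vascular endothelial cells co-cultured with peripheral blood mononuclear cells under superantigen stimulation.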
# CD69, CD69 (gene 969) = assay: BSK_SAg_CD69: BioMAP Diversity Plus: SAg Assay for CD69 Biomarker Activity (AID 2283089); details: primary human HUVEC with PBMC; actives raise or lower the signal;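 for AC50: cell surface CD69 protein quantified by ELISA with fluorescence detection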
# In short: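 HUVEC co-cultured with PBMC were dosed with chemical, and CD69 was measured by ELISA with fluorescence read-out 24 h later. Bidirectional curve fitting used DMSO as negative control and activity baseline.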
# E-selectin (Homo sapiens), sequence (P16581 whole entry, looked up): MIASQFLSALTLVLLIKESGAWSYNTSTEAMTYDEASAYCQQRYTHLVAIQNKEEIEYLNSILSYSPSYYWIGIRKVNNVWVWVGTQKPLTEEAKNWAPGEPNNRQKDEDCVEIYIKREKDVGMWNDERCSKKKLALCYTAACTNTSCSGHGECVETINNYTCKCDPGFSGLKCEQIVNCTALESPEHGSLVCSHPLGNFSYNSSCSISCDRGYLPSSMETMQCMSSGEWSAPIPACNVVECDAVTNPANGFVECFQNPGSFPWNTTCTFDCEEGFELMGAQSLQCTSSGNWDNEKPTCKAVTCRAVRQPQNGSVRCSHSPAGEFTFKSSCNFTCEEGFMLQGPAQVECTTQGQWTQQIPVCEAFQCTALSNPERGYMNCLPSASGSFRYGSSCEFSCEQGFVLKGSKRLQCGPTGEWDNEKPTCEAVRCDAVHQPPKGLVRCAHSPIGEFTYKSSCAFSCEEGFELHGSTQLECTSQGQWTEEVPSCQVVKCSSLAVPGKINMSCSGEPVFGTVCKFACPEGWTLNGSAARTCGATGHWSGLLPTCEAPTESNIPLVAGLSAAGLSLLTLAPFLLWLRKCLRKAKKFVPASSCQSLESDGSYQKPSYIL
# Tumor necrosis factor (Homo sapiens), sequence (P01375 whole entry, looked up): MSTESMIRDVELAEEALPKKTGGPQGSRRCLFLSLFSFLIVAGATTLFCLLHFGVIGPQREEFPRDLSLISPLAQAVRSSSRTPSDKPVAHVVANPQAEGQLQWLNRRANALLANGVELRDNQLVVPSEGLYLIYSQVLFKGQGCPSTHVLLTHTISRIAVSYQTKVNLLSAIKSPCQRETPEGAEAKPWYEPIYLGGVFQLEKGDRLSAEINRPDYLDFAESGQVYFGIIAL
smiles,measurement,setting,value
OCC(F)(F)C(F)(F)C(F)(F)F,outcome,[1],inactive
same,outcome,[2],inactive
same,outcome,[3],inactive
same,outcome,[4],inactive
same,outcome,[5],inactive
same,outcome,[6],inactive
same,outcome,"CD38, CD38 (gene 952)",inactive
same,outcome,"CD40, CD40 (gene 958)",inactive
same,outcome,[7],inactive
same,outcome,[8],inactive
same,outcome,[9],inactive
same,outcome,[10],inactive
same,outcome,[11],inactive
same,outcome,[12],inactive
O=P(O)(O)OCCC(F)(F)C(F)(F)C(F)(F)C(F)(F)C(F)(F)C(F)(F)F,outcome,[1],inactive
same,outcome,[2],inactive
same,outcome,[3],inactive
same,outcome,[4],inactive
same,outcome,[5],inactive
same,outcome,[6],inactive
same,outcome,"CD38, CD38 (gene 952)",inactive
same,outcome,"CD40, CD40 (gene 958)",inactive
same,outcome,[13],inactive
same,outcome,[7],inactive
same,outcome,[8],inactive
same,outcome,[9],inactive
same,outcome,[10],inactive
same,outcome,[11],inactive
same,outcome,[12],inactive
Cc1ccc(S(=O)(=O)OCC(F)(F)C(F)(F)C(F)(F)C(F)(F)C(F)(F)C(F)F)cc1,outcome,[1],inactive
same,outcome,[2],inactive
same,outcome,[3],inactive
same,outcome,[4],inactive
same,outcome,[5],inactive
same,outcome,[6],inactive
same,outcome,"CD38, CD38 (gene 952)",inactive
same,outcome,"CD40, CD40 (gene 958)",inactive
same,outcome,"CD69, CD69 (gene 969)",inactive
same,outcome,[7],inactive
same,outcome,[8],inactive
same,outcome,[9],inactive
same,outcome,[10],inactive
same,outcome,[11],inactive
same,AC50,[12],44 µM (active) and 37.4 µM (active)
O=C(O)C(F)(F)C(F)(F)C(F)(F)C(F)(F)C(F)(F)C(F)(F)C(F)(F)C(F)(F)C(F)(F)C(F)F,AC50,[1],41.1 µM (active) and 44.3 µM (active)
same,AC50,[2],42.6 µM (active) and 48.8 µM (active)
same,outcome,[3],inactive
same,outcome,[4],inactive
same,outcome,[5],inactive
same,AC50,[6],52.5 µM (active) and 46.9 µM (active)
same,AC50,"CD38, CD38 (gene 952)",48.3 µM (active) and 46.3 µM (active)
same,AC50,"CD40, CD40 (gene 958)",41.9 µM (active) and 44.6 µM (active)
same,AC50,"CD69, CD69 (gene 969)",37.6 µM (active) and 47.3 µM (active)
same,AC50,[13],44.9 µM (active) and 46 µM (active)
same,AC50,[7],54.2 µM (active)
same,outcome,[7],inactive
same,outcome,[8],inactive
same,outcome,[9],inactive
same,AC50,[10],41.6 µM (active) and 47.9 µM (active)
same,AC50,[11],47.8 µM (active) and 54.6 µM (active)
same,AC50,[12],47.3 µM (active) and 45.8 µM (active)
FC(F)(F)C(F)(F)C(F)(F)C(F)(F)C(F)(F)C(F)(F)C(F)(F)C(F)(F)F,outcome,[1],inactive
same,outcome,[2],inactive
same,outcome,[3],inactive
same,outcome,[4],inactive
same,outcome,[5],inactive
same,outcome,[6],inactive
same,outcome,"CD38, CD38 (gene 952)",inactive
same,outcome,"CD40, CD40 (gene 958)",inactive
same,outcome,"CD69, CD69 (gene 969)",inactive
same,outcome,[13],inactive
same,outcome,[7],inactive
same,outcome,[8],inactive
same,outcome,[9],inactive
same,outcome,[10],inactive
same,outcome,[11],inactive
same,outcome,[12],inactive
